Results on 55 compounds are retold here after PubChem BioAssay AID1852 (Sanford-Burnham Center for Chemical Genomics, 2009).

The inhibition is the change of the read-out against control, counted positive when it falls.

The structures appear in SMILES notation. About 1,100 (44%) of roughly 2,500 compounds were called active. So high a share suggests a set chosen from earlier hits. The list shows a part of the results. Unmarked numbers belong to inactive results.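 Rule for the calls: active = inhibition above 50% at 4 µM in the single-point screen; inactive = inhibition of 50% or less.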

The assay can be described thus: blockers of TNF-a NF-kB luciferase induction – cell-based, HEK293T NF-kB-Luc, luminescence, selectivity assay for NOD1/NOD2 signaling inhibitor project, primary screen (AID 1852). The conditions noted are these: TNF-a induced, 14 h, at 4 µM, hits give high values.
With `C=C1C(=O)O[C@@H]2C[C@@H](C)[C@@H]3C=CC(=O)[C@@]3(C)[C@@H](O)[C@H]12`, the inhibition is 104% (active).
Turning to `CCCCn1c(=O)c(C(=O)Nc2cnccn2)c(O)c2ccccc21`, the inhibition is 3.4%.
To `CCn1ccnc1CN1CCCC(C(=O)c2cc(Cl)ccc2OC)C1` (stereo not given) belongs 0.8%; to `CN1CCN(c2ncnc3ccc(Br)cc23)CC1`, 33%; to `O=c1c2ccccc2nc(/C=C/c2ccccc2O)n1-c1ccccc1O`, 64.8% (active).
To `CN1C2CCC1/C(=C/c1ccccn1)C(=O)/C2=C\c1ccccn1` belongs 102% (active); to `Cc1ccccc1-n1c(O)c(/C=C2/C(c3ccccc3)=Nc3ccccc32)c(=O)[nH]c1=O`, 16.1%.
Regarding `CCCCCCCn1c(=O)c(C(=O)Nc2cnccn2)c(O)c2ccccc21`, the inhibition is 34.9%.
For the compound `O=C(c1ccc(Cl)cc1)C1CCCN(Cc2ccc3ncccc3c2)C1` (stereo not given), the inhibition was 29.7%.
To `Cc1ccc(N2C(=O)NC(=O)/C(=C\C=C\c3ccco3)C2=O)cc1` belongs 9.7%.
To `COc1cccc(N2C(=O)/C(=C/c3ccc(C)o3)C(=O)NC2=S)c1` belongs 40.9%; to `COc1ccc(-n2c(O)c(/C=C3\C=Nc4ccc(Br)cc43)c(=O)[nH]c2=O)cc1`, 23.8%.
In the case of `O=C1NC(=O)N(Cc2ccc(F)cc2)C(=O)/C1=C\C=C\c1ccco1`, the inhibition is 89.3% (active).
As for `C[C@H]1CCC[C@@H](O)CCC/C=C/c2cc(O)cc(O)c2C(=O)O1`, the inhibition was 73.6% (active).
For `CN1C(=O)NC(=O)/C(=C\C=C\c2ccccc2[N+](=O)[O-])C1=O`, the inhibition was 72.4% (active).
The figure for `C=CCN1C(=O)NC(=O)/C(=C/C=C/c2ccccc2)C1=O` is 49.4%.
To `CCCCCCn1c(=O)c(C(=O)Nc2cnccn2)c(O)c2ccccc21` belongs 52.2% (active); to `CCOc1ccc(-c2cc(C)[n+](CCN(CC)CC)c(-c3ccc(OCC)cc3)c2)cc1`, 51.9% (active).
Take `CC(=O)c1c(C)n(C2CCCCC2)c2ccc(O)cc12`: the inhibition is 90% (active).
Regarding `CCn1nc(-c2ccccc2)nc2c(=O)n(C)c(=O)nc1-2`, the inhibition is 99.1% (active).
To `CCC(C)C(NC(=O)CCCNC(=O)CCC(=O)OC1O[C@H]2OC3(C)CC[C@H]4[C@H](C)CCC(C1C)C24OO3)C(=O)O` (stereo not given in full) belongs 87.7% (active).
As for `Nc1nonc1C(=O)N/N=C/c1ccc([N+](=O)[O-])o1`, the inhibition was 31.1%.
As for `O=C(c1cc(-c2ccc(Cl)cc2)n(-c2ccc(Cl)cc2Cl)n1)N1CCOCC1`, the inhibition is -36%.
To `O=c1c2ccccc2nc(/C=C/c2ccc([N+](=O)[O-])o2)n1-c1ccc(O)cc1` belongs 89.7% (active); to `O=C(c1ccc(C(F)(F)F)cc1)C1CCCN(Cc2ccncc2)C1` (stereo not given), 30.7%.
Turning to `O=C1NC(=O)N(Cc2ccccc2)C(=O)/C1=C/C=C/c1ccco1`, the inhibition was 36.6%.
`O=C1NC(=O)N(c2ccccc2)C(=O)/C1=C/C=C/c1ccco1`: the inhibition is 32%.
The figure for `O=C(c1ccc(Cl)cc1)C1CCCN(Cc2cccc3ncccc23)C1` (stereo not given) is 29.9%.
The figure for `COc1ccc(Oc2cc(NC(=O)c3nn(C)cc3[N+](=O)[O-])cc([N+](=O)[O-])c2)cc1` is 61.5% (active); for `CC(=O)c1cn(Cc2ccccc2F)c2ccccc12` it is 31.5%.
For the compound `O=c1[nH]c(=O)n(-c2ccccc2F)c(O)c1/C=C1\C=Nc2ccccc21`, the inhibition is 14.8%.
For the compound `Cc1nc2c(=O)n(C)c(=O)nc-2n(C)n1`, the inhibition was 99.4% (active).
To `CN1/C(=C\C=C\C2=[N+](C)c3ccc4ccccc4c3C2(C)C)C(C)(C)c2ccccc21` belongs 87.9% (active).
The figure for `O=C1NC(=O)N(c2ccccc2)C(=O)/C1=C\C=C\c1ccccc1` is 45.9%.
Turning to `O=C1NC(=O)N(Cc2ccco2)C(=O)/C1=C/C=C/c1ccco1`, the inhibition was -10.1%.
To `CC(C)(C)c1ccc(CSc2cnn(C(C)(C)C)c(=O)c2Cl)cc1` belongs 48.3%; to `Cc1cccc(-n2c(/C=C/c3ccc([N+](=O)[O-])o3)nc3ccccc3c2=O)c1`, 91.9% (active); to `CN(C)c1ccc(-[n+]2c(-c3ccccc3)cc(-c3ccccc3)cc2-c2ccccc2)cc1`, 94.6% (active).
On to `CCOc1ccc(-c2c(C)n(-c3ccc(OCC)cc3)c3[n+]2CCCCC3)cc1`, for which the inhibition was 87% (active).
In the case of `O=C1NC(=S)N(c2ccccc2F)C(=O)/C1=C\c1cccs1`, the inhibition is -11.1%.
Turning to `Cc1ccc(/C=C2\C(=O)NC(=S)N(c3ccccc3F)C2=O)s1`, the inhibition is 106% (active).
Regarding `CN1C(=O)/C(=C/c2cccn2-c2ccc3ccccc3c2)C(=O)NC1=S`, the inhibition is 5.6%.
To `COC1CC(OC2CCC3(C)C(CCC4C3CCC3(C)C(C5=CC(=O)OC5)C(OC(C)=O)CC43O)C2)OC(C)C1OC1OC(COC2OC(CO)C(O)C(O)C2O)C(O)C(O)C1O` (stereo not given) belongs 94.7% (active); to `C[C@]12CCC3C(CCC4=CC(O)CC[C@@]43/C=N/O)C1(O)CCC2C1=CC(=O)OC1` (stereo not given in full), 97.3% (active); to `CCn1nc(/C=C/c2ccccc2)nc2c(=O)n(C)c(=O)nc1-2`, 104% (active).
For `Cc1cccc(-n2c(O)c(/C=C3/C(c4ccccc4)=Nc4ccccc43)c(=O)[nH]c2=O)c1`, the inhibition is 32.8%.
The figure for `CC[C@@]1(O)C(=O)OCc2c1cc1n(c2=O)Cc2cc3ccccc3nc2-1` is 98.4% (active); for `COc1ccc(-[n+]2c(-c3ccccc3)cc(-c3ccc(C)cc3)cc2-c2ccccc2)cc1` it is 75.4% (active).
Take `O=Cc1cn(Cc2cccc([N+](=O)[O-])c2)c2ccccc12`: the inhibition is 86.7% (active).
The figure for `COc1ccc(-n2c(/C=C/c3ccc(O)cc3)nc3ccccc3c2=O)cc1` is 3.4%.
The figure for `O=C1NC(=O)N(CCc2ccc(F)cc2)C(=O)/C1=C\C=C\c1ccccc1` is 56% (active); for `CC(C)CCn1c(=O)c(C(=O)Nc2ccccc2S(N)(=O)=O)c(O)c2ccccc21` it is -7.2%.
To `O=c1c2ccccc2nc(/C=C/c2ccc3c(c2)OCO3)n1-c1ccccc1` belongs -34.6%; to `Cc1cc(C)cc(N2C(=O)NC(=O)/C(=C/c3cccn3-c3ccc(Cl)cc3)C2=O)c1`, -24%; to `CC1=CC(=Cc2sc3ccccc3[n+]2C)C=C(C)O1`, 43.4%.
